Compounds without any hit were thinned out: in the full panel of roughly 79,000, 15% have a hit. Unmarked numbers belong to inactive results. The source made the active and inactive calls. Cut-off read from the data, not from the text of the source: active = growth inhibition above about 70%; inactive = the rest.
Columns and labels:
[1] = NCI Yeast Anticancer Drug Screen. Data for the rad52 strain (AID 147);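 note: 0% = growth of vehicle-treated control cultures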; details: S. cerevisiae rad52 mutant growth inhibition, active compounds read high
In short: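 Here a repair-compromised yeast strain receives each compound; its growth is then quantified and normalised to vehicle-only controls.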

[2] = NCI Yeast Anticancer Drug Screen. Data for the wt1 strain (AID 149);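 note: 0% = growth of vehicle-treated wt1 cultures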; details: S. cerevisiae wt1 strain (SPY 50644) growth inhibition, active compounds read high
In short: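 Yeast wt1 strain exposed to compounds; growth inhibition measured relative to vehicle-treated controls.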

[3] = NCI Yeast Anticancer Drug Screen. Data for the rad50EPP+ strain (AID 151);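 note: 0% = growth of vehicle-treated control cultures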; details: S. cerevisiae rad50 mutant strain, active compounds read high
In short: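 Read-out is yeast growth inhibition relative to vehicle; cells used were the rad50EPP+ strain.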

[4] = NCI Yeast Anticancer Drug Screen. Data for the mgt1 strain (AID 153); details: S. cerevisiae mgt1 mutant growth inhibition, active compounds read high
In short: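 Measured: inhibition of mgt1 yeast growth by compound, normalized to vehicle-treated cultures.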

[5] = NCI Yeast Anticancer Drug Screen. Data for the rad50 strain (AID 155);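 note: 0% = growth of vehicle-only cultures of the same strain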; details: S. cerevisiae rad50 strain growth inhibition, active compounds read high
In short: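 Yeast carrying a defined DNA repair defect were exposed to test compounds, and growth was compared with vehicle-treated controls to give percent inhibition.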

[6] = NCI Yeast Anticancer Drug Screen. Data for the mec2-1 strain (AID 157); details: S. cerevisiae mec2-1 strain, active compounds read high
In short: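 Using mec2-1 yeast: add compound, measure growth, express inhibition versus vehicle-treated cultures.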

[7] = NCI Yeast Anticancer Drug Screen. Data for the rad14 strain (AID 159);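 note: 0% = growth of vehicle-treated control cultures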; details: S. cerevisiae rad14 strain growth inhibition, active compounds read high
In short: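 Yeast cells carrying a defined DNA-repair defect were exposed to compounds, and growth inhibition was calculated relative to vehicle-treated control cultures.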

[8] = NCI Yeast Anticancer Drug Screen. Data for the sgs1 mgt1 strain (AID 161);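 note: 0% = growth of cultures given vehicle only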; details: S. cerevisiae sgs1 mgt1 strain, active compounds read high
In short: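 Growth of a repair-deficient yeast mutant was monitored after compound treatment and expressed as inhibition relative to vehicle-treated cultures.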

[9] = NCI Yeast Anticancer Drug Screen. Data for the CLN2oe strain (AID 163);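 note: 0% = growth of vehicle-only control cultures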; details: S. cerevisiae CLN2oe strain, active compounds read high
In short: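 Whole-cell yeast growth assay. A strain engineered for altered cell-cycle control received compound, and inhibition relative to vehicle-treated cultures was recorded.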

[10] = NCI Yeast Anticancer Drug Screen. Data for the cln2 rad14 strain (AID 165);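 note: 0% = growth equal to vehicle treated cultures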; details: S. cerevisiae cln2 rad14 strain, active compounds read high
In short: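 Yeast strain cln2 rad14, bearing defects in cell cycle control and DNA repair, serves as the test system; values reflect growth inhibition compared with vehicle.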

[11] = NCI Yeast Anticancer Drug Screen. Data for the bub3 strain (AID 167); details: S. cerevisiae bub3 mutant strain, active compounds read high
In short: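 Compounds were applied to a genetically altered yeast strain carrying a cell-cycle control defect. Growth inhibition was scored against vehicle-treated controls.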

[12] = NCI Yeast Anticancer Drug Screen. Data for the wt2 strain (AID 169);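 note: 0% = growth of vehicle-treated yeast cultures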; details: S. cerevisiae wt2 strain growth inhibition, active compounds read high
In short: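 Treated yeast vs. vehicle-treated yeast: growth inhibition determined.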

[13] = NCI Yeast Anticancer Drug Screen. Data for the mlh1 strain (AID 171);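 note: 0% = growth of vehicle-treated control cultures of the same strain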; details: S. cerevisiae mlh1 strain growth inhibition, active compounds read high
In short: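 A yeast strain with a defined genetic lesion serves as the test organism. Cultures receive compound or vehicle, and growth is measured.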

[14] = NCI Yeast Anticancer Drug Screen. Data for the sgs1 strain (AID 173);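 note: 0% = growth of vehicle-only control cultures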; details: S. cerevisiae sgs1 mutant, active compounds read high
In short: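 A genetically defined yeast mutant is incubated with the test compound, and its growth is compared to that of the same strain given vehicle.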

[15] = NCI Yeast Anticancer Drug Screen. Data for the mlh1 rad18 strain (AID 175); details: S. cerevisiae mlh1 rad18 strain growth inhibition, active compounds read high
In short: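 Steps: expose repair-defective yeast to compound; measure growth; express inhibition against vehicle-treated controls.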

[16] = NCI Yeast Anticancer Drug Screen. Data for the rad18 strain (AID 177); details: S. cerevisiae rad18 mutant growth inhibition, active compounds read high
In short: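 Measured value is growth inhibition of a yeast strain bearing a DNA repair alteration, referenced to vehicle-treated cells.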

[17] = at 5.0 µM (retest, dose inferred, filed as 0.5)
[18] = at 50.0 µM (retest, dose inferred, filed as 5.0)

## O=C1C2C=CC1C1C(=O)OC(=O)C21 (stereo not drawn)
[1]; at 1.2 µM
  growth inhibition: -18%
[1]; at 3.7 µM
  growth inhibition: -15%
[1]; at 11.0 µM
  growth inhibition: -8%
[1]; at 33.0 µM
  growth inhibition: -14%
[1]; at 100.0 µM
  growth inhibition: -24%
[2]; at 1.2 µM
  growth inhibition: -50%
[2]; at 3.7 µM
  growth inhibition: -45%
[2]; at 11.0 µM
  growth inhibition: -45%
[2]; at 33.0 µM
  growth inhibition: -52%
[2]; at 100.0 µM
  growth inhibition: -51%
[3]; at 1.2 µM
  growth inhibition: -17%
[3]; at 3.7 µM
  growth inhibition: -21%
[3]; at 11.0 µM
  growth inhibition: -20%
[3]; at 33.0 µM
  growth inhibition: -11%
[3]; at 100.0 µM
  growth inhibition: -45%
[4]; at 1.2 µM
  growth inhibition: -29%
[4]; at 3.7 µM
  growth inhibition: -13%
[4]; at 11.0 µM
  growth inhibition: -6%
[4]; at 33.0 µM
  growth inhibition: -17%
[4]; at 100.0 µM
  growth inhibition: -28%
[5]; at 1.2 µM
  growth inhibition: -3%
[5]; at 3.7 µM
  growth inhibition: -2%
[5]; [17]
  growth inhibition: 49%
[5]; at 11.0 µM
  growth inhibition: 16%
[5]; at 33.0 µM
  growth inhibition: 13%
[5]; [18]
  growth inhibition: 77% (active)
[5]; at 50.0 µM
  growth inhibition: 83.2% (active)
[5]; at 100.0 µM
  growth inhibition: -2%
[6]; at 1.2 µM
  growth inhibition: -54%
[6]; at 3.7 µM
  growth inhibition: -52%
[6]; [17]
  growth inhibition: 48%
[6]; at 11.0 µM
  growth inhibition: -44%
[6]; at 33.0 µM
  growth inhibition: -51%
[6]; [18]
  growth inhibition: 58%
[6]; at 50.0 µM
  growth inhibition: 90.8% (active)
[6]; at 100.0 µM
  growth inhibition: -45%
[7]; at 1.2 µM
  growth inhibition: -57%
[7]; at 3.7 µM
  growth inhibition: -44%
[7]; at 11.0 µM
  growth inhibition: -48%
[7]; at 33.0 µM
  growth inhibition: -48%
[7]; at 100.0 µM
  growth inhibition: -43%
[8]; [17]
  growth inhibition: 1%
[8]; [18]
  growth inhibition: -6%
[8]; at 50.0 µM
  growth inhibition: 89.2% (active)
[9]; at 1.2 µM
  growth inhibition: -8%
[9]; at 3.7 µM
  growth inhibition: -6%
[9]; at 11.0 µM
  growth inhibition: -24%
[9]; at 33.0 µM
  growth inhibition: -27%
[9]; at 100.0 µM
  growth inhibition: -25%
[10]; [17]
  growth inhibition: 61%
[10]; [18]
  growth inhibition: 25%
[10]; at 50.0 µM
  growth inhibition: 91.8% (active)
[11]; at 1.2 µM
  growth inhibition: -19%
[11]; at 3.7 µM
  growth inhibition: -10%
[11]; [17]
  growth inhibition: 33%
[11]; at 11.0 µM
  growth inhibition: -22%
[11]; at 33.0 µM
  growth inhibition: -7%
[11]; [18]
  growth inhibition: 14%
[11]; at 50.0 µM
  growth inhibition: 89.8% (active)
[11]; at 100.0 µM
  growth inhibition: -23%
[12]; at 1.2 µM
  growth inhibition: -25%
[12]; at 3.7 µM
  growth inhibition: -9%
[12]; at 11.0 µM
  growth inhibition: -35%
[12]; at 33.0 µM
  growth inhibition: -32%
[12]; at 100.0 µM
  growth inhibition: -34%
[13]; at 1.2 µM
  growth inhibition: -45%
[13]; at 3.7 µM
  growth inhibition: -53%
[13]; at 11.0 µM
  growth inhibition: -39%
[13]; at 33.0 µM
  growth inhibition: -64%
[13]; at 100.0 µM
  growth inhibition: -55%
[14]; at 1.2 µM
  growth inhibition: -28%
[14]; at 3.7 µM
  growth inhibition: -31%
[14]; at 11.0 µM
  growth inhibition: -34%
[14]; at 33.0 µM
  growth inhibition: -20%
[14]; at 100.0 µM
  growth inhibition: -39%
[15]; [17]
  growth inhibition: 53%
[15]; [18]
  growth inhibition: 41%
[15]; at 50.0 µM
  growth inhibition: 82.9% (active)
[16]; at 1.2 µM
  growth inhibition: -23%
[16]; at 3.7 µM
  growth inhibition: -2%
[16]; at 11.0 µM
  growth inhibition: 3%
[16]; at 33.0 µM
  growth inhibition: -28%
[16]; at 100.0 µM
  growth inhibition: -10%

— PubChem BioAssay (NCI)
